Values joined by “and” are separate entries in the source; they are usually repeats but may differ in a detail not shown here. Equal values may be shown once. Unmarked numbers belong to inactive results. Inconclusive results are not listed. Where a call stands in place of a potency, no number is given. Active and inactive are the calls of the source. Unless noted, the call rests on the fitted dose curve; in most records, active means well fitted curve in the direction sought with a large enough effect in the repeat runs; inconclusive means weak or mixed curves; inactive means no such curve, though single readings can be large; an effect the other way counts as inactive or inconclusive.
Legend:
[1] = qHTS assay to identify small molecule agonists of the estrogen receptor alpha (ER-alpha) signaling pathway in the presence of an antagonist - cell viability counter screen (AID 1259386);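 further: series mostly up to about 92 µM; cells exposed to compounds for 22 h at 37 °C before the viability read; nearly all actives have a fitted effect of over 30% in size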
Method in brief: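 ICI-182,780 at 10.0nM final accompanies the compound titration (15 concentrations, 22hr, 37C) on VM7Luc4E2 cells. The CellTiter-Fluor fluorescence readout runs in the same wells as the luciferase assay.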

[2] = target: Progesterone receptor (Homo sapiens) (UniProt P06401); experiment: qHTS assay to identify small molecule agonists of the progesterone receptor (PR) signaling pathway (AID 1346784; calls by dose curve; further: nearly all actives have a fitted effect of over 30% in size)
Method in brief: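 Using charcoal-stripped serum (2%) to limit endogenous steroids, PR-UAS-bla HEK 293T cells received compounds for 16 hr at 37C after 6 hr plating; beta-lactamase FRET fluorescence was recorded following 2 hr substrate loading at room temperature.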

[3] = target: Progesterone receptor (Homo sapiens) (UniProt P06401); experiment: qHTS assay to identify small molecule antagonists of the progesterone receptor (PR) signaling pathway (AID 1346795; active means well fitted inhibition curve with a large enough effect in the signal ratio in the repeat runs, not every such curve was filed as active; the % refers to the signal ratio)
Method in brief: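 Inhibition of R5020-induced (1 nM final) beta-lactamase reporter signal in PR-UAS-bla HEK293T cells was scored by FRET fluorescence after overnight (16 hr) compound treatment.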

[4] = qHTS assay to identify small molecule agonists of the progesterone receptor (PR) signaling pathway - cell viability counter screen (AID 1346799; calls by dose curve; further: nearly all actives have a fitted effect of over 45% in size; further: potency means the concentration at half of the fitted maximal effect)
Method in brief: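 Cytotoxicity in PR-bla HEK293T cells: 16 h compound, 37C; CellTiter-Glo added post-FRET read; luminescence after 30 min RT.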

[5] = qHTS assay to identify small molecule antagonists of the TGF-beta/Smad signaling pathway - cell viability counter screen (AID 1346824); further: nearly all actives have a fitted effect of over 50% in size; further: potency means the concentration at half of the fitted maximal effect
Method in brief: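 Cytotoxicity counter-screen run in the same wells as the beta-lactamase Smad reporter read: CellTiter-Glo luminescence after 30 min at room temperature. HEK 293T SBE-bla cells had 5 hr compound exposure at 37 C with TGF-beta1 (0.25 ng/mL stock).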

[6] = qHTS assay to identify small molecule agonists of the TGF-beta/Smad signaling pathway - cell viability counter screen (AID 1346829); further: nearly all actives have a fitted effect of over 45% in size; further: potency means the concentration at half of the fitted maximal effect; on activity change, negative = cytotoxicity: top concentration of the series differs between compounds
Method in brief: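 Compound-treated SBE-bla HEK 293T cells (5 hr, 37 C) were assessed for viability with CellTiter-Glo in parallel with the reporter read.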

[7] = qHTS assay to identify small molecule agonists of the TGF-beta/Smad signaling pathway (AID 1346859; active means well fitted activation curve with a large enough effect in the signal ratio in the repeat runs, not every such curve was filed as active; the % refers to the signal ratio; further: series mostly up to about 77 µM)
Method in brief: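 Stable Smad binding element-beta-lactamase HEK 293T cells; 5 hr compound exposure at 37 C under 5% CO2; 2 hr room-temperature substrate step; fluorescence excited at 405 nm, collected at 460 nm and 530 nm.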

[8] = Human pregnane X receptor (PXR) small molecule agonists, qHTS cell viability counter screen (AID 1346977); further: nearly all actives have a fitted effect of over 50% in size; further: potency means the concentration at half of the fitted maximal effect
Method in brief: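 Readout is CellTiter-Fluor fluorescence from PXR-Luc HepG2 cells. Plated cells rested 5hr, then were treated with compounds for 24hr at 37C and 5% CO2, with reagent present during the last hour.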

[9] = Caspase-3/7 induction in HepG2 cells by small molecules, qHTS assay (AID 1346978); further: nearly all actives have a fitted effect of over 15% in size; further: potency means the concentration at half of the fitted maximal effect
Method in brief: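 Caspase-3/7 induction was measured by Caspase-Glo 3/7 luminescence (30 min, room temperature) after a 17 hr compound exposure of wild-type HepG2 cells seeded at 2,000 per well and pre-incubated 5 hr.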

[10] = Caspase-3/7 induction in CHO-K1 cells by small molecules, qHTS cell viability counter screen (AID 1346979); further: nearly all actives have a fitted effect of over 35% in size; further: potency means the concentration at half of the fitted maximal effect
Method in brief: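 To flag cytotoxic compounds, treated CHO-K1 wild-type cells were given CellTiter-Fluor at 16hr and read fluorescently after 1hr at 37C; the caspase-3/7 luminescence was measured in these same wells.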

[11] = Caspase-3/7 induction in CHO-K1 cells by small molecules, qHTS assay (AID 1346980); further: nearly all actives have a fitted effect of over 15% in size
Method in brief: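 Luminescent Caspase-Glo 3/7 read (30min, room temperature) quantified apoptosis induction. Cells were wild-type CHO-K1, treated with compound for 17hr at 37 C and 5% CO2.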

[12] = target: Thyrotropin-releasing hormone receptor (Homo sapiens) (UniProt P34981); experiment: qHTS assay to identify small molecule antagonists of the thyrotropin-releasing hormone receptor (TRHR) signaling pathway (AID 1346877; active means well fitted inhibition curve with a large enough effect in the repeat runs, not every such curve was filed as active; further: series mostly up to about 51 µM)
Method in brief: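 Screening used HEK293 cells engineered with TRHR, with a brief 5 min room-temperature compound exposure preceding addition of TRH to 1 nM. The read-out was kinetic calcium-dye fluorescence, concentration-response from 15 doses in triplicate.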

[13] = target: Thyrotropin-releasing hormone receptor (Homo sapiens) (UniProt P34981); experiment: qHTS assay to identify small molecule agonists of the thyrotropin-releasing hormone receptor (TRHR) signaling pathway (AID 1346891; calls by dose curve;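 further: HEK293 cells expressing TRHR with calcium dye readout; series mostly up to about 58 µM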)
Method in brief: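 In 1536-format, 1500 TRHR-Hek293 cells per well grew 18 h, took up calcium dye for 2 h at 37 °C, received compound, and were read kinetically; 15-point titrations, triplicates.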

[14] = Caspase-3/7 induction in HepG2 cells by small molecules, qHTS cell viability counter screen (AID 1346981); further: nearly all actives have a fitted effect of over 30% in size; further: potency means the concentration at half of the fitted maximal effect; on activity change, negative = cytotoxicity: series mostly up to about 92 µM
Method in brief: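 Multiplexed with the caspase-3/7 assay: HepG2 cells, 16 hr compound treatment, CellTiter-Fluor viability detection by fluorescence.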

[15] = target: Nuclear receptor subfamily 1 group I member 2 (Homo sapiens) (UniProt O75469); experiment: Human pregnane X receptor (PXR) small molecule agonists, qHTS assay (AID 1346982); further: nearly all actives have a fitted effect of over 35% in size; further: potency means the concentration at half of the fitted maximal effect
Method in brief: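 We seeded PXR-Luc HepG2 cells in assay medium containing 5% charcoal-stripped FBS, added compounds 5 hr later, incubated 24 hr, and read luminescence with ONE-Glo reagent.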

[16] = target: Cytochrome P450 2D6 (Homo sapiens) (UniProt P10635); experiment: Cytochrome P450 Family 2 Subfamily D Member 6 (CYP2D6) small molecule antagonists: luciferase reporter qHTS assay (AID 1671196); further: nearly all actives have a fitted effect of over 50% in size; further: potency means the concentration at half of the fitted maximal effect
Method in brief: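 Luminescence (RLU), read 20 min after detection reagent, indicated CYP2D6 conversion of proluciferin to luciferin during a 1 h NADPH-dependent reaction at room temperature.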

[17] = qHTS assay to identify small molecule antagonists of the progesterone receptor (PR) signaling pathway - cell viability counter screen (AID 1346798); further: nearly all actives have a fitted effect of over 50% in size; further: potency means the concentration at half of the fitted maximal effect; on activity change, negative = cytotoxicity: series mostly up to about 92 µM
Method in brief: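 ATP content as viability readout: CellTiter-Glo luminescence, 30 min room temperature, in PR-UAS-bla HEK293T cells after 16 hr compound/R5020 treatment at 37C and 5% CO2.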

[18] = target: Nuclear receptor subfamily 1 group I member 2 (Homo sapiens) (UniProt O75469); experiment: CYP3A4 induction through human pregnane X receptor (PXR) by small molecules, qHTS assay (AID 1346984); further: nearly all actives have a fitted effect of over 40% in size
Method in brief: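 qHTS, concentration-response format: HepG2 DPX-2 line, PXR/CYP3A4-luc. Exposure 24 h, 37C. Substrate Luciferin-IPA 3uM final, 3 h. Detection One-Glo, 30 min RT.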

[19] = target: Nuclear receptor subfamily 1 group I member 2 (Homo sapiens) (UniProt O75469); experiment: Human pregnane X receptor (PXR) activation by small molecules, qHTS assay (AID 1346985); further: nearly all actives have a fitted effect of over 40% in size
Method in brief: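 DPX-2 cells (HepG2 co-transfected with a PXR response element and a CYP3A4-promoter luciferase construct) were seeded at 2,000 per well, rested 5 hr at 37C, then exposed to DMSO-dissolved compounds for 24 hr. Activation was read as luciferase luminescence.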

Sequence of Nuclear receptor subfamily 1 group I member 2 (Homo sapiens) (O75469 whole entry, looked up): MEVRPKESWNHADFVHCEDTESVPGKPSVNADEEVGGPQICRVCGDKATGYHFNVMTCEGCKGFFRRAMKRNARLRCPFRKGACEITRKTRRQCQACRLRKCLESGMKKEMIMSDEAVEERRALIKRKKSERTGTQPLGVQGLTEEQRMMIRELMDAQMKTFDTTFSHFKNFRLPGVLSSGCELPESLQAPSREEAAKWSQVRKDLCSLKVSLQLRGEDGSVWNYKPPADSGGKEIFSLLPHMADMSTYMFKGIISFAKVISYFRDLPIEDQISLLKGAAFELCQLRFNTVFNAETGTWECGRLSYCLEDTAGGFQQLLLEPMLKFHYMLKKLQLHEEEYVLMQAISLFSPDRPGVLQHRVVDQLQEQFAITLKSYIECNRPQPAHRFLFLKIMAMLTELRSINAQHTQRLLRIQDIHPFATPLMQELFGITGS
Sequence of Thyrotropin-releasing hormone receptor (Homo sapiens) (P34981 whole entry, looked up): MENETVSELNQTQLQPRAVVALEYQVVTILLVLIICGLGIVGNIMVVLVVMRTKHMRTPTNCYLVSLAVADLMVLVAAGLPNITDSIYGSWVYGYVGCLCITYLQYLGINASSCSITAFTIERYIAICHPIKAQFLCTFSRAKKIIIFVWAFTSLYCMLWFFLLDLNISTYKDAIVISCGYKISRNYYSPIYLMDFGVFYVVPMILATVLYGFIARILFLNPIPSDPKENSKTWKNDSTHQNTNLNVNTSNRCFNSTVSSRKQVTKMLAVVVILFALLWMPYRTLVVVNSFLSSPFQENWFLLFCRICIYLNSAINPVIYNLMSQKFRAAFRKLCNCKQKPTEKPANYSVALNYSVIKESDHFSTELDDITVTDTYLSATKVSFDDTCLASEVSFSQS
Sequence of Progesterone receptor (Homo sapiens) (P06401 whole entry, looked up): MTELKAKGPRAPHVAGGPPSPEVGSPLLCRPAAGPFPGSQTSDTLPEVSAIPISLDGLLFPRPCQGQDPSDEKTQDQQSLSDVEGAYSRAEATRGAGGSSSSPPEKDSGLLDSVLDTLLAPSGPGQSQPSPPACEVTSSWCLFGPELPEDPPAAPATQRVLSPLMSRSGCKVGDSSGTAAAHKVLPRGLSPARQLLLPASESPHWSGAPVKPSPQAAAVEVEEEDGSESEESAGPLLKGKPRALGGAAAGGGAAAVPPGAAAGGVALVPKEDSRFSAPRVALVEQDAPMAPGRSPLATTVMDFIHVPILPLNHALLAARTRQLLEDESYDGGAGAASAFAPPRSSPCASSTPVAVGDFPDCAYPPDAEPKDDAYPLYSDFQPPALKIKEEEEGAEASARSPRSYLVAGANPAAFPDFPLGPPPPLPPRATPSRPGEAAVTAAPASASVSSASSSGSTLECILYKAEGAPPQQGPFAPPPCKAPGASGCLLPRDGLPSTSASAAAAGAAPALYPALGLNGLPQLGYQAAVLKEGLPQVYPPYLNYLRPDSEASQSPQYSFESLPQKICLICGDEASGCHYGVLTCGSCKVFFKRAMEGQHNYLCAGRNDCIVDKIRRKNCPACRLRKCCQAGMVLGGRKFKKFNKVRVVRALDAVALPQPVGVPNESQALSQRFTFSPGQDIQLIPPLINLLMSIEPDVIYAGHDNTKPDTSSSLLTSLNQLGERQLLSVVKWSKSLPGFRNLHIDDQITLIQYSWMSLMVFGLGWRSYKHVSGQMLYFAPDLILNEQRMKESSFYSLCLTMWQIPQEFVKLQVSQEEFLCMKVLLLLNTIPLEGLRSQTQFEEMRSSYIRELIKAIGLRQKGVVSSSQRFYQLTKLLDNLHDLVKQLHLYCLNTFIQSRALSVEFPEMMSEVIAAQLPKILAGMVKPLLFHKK
Sequence of Cytochrome P450 2D6 (Homo sapiens) (P10635 whole entry, looked up): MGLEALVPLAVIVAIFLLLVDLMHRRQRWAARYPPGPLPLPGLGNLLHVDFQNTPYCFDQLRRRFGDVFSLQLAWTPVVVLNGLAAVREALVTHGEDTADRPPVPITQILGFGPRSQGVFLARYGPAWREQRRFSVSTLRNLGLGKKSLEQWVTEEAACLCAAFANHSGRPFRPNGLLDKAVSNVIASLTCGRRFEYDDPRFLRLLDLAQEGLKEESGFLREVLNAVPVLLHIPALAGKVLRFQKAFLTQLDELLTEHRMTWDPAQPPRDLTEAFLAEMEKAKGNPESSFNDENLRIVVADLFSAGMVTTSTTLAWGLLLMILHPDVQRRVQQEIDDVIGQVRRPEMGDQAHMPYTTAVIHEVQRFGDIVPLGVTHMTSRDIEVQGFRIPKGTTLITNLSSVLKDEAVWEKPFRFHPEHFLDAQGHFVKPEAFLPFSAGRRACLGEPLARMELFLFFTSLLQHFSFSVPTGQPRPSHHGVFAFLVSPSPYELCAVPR

In the case of `CCC(C)[O-].CCC(C)[O-].CCOC(=O)/C=C(/C)[O-].[Al+3]`, the Potency [1] is reported as “inactive”, the Potency [2] is reported as “inactive” and the Potency [3] is reported as “inactive”. For the same compound, the Potency [4] was “inactive”, the Potency [5] was “inactive” and the Potency [6] was “inactive”. The Potency [7] was “inactive”, the Potency [8] was “inactive” and the Potency [9] was “inactive”. For the same compound, the Potency [10] was “inactive” and the Potency [11] was “inactive”.

For `CCCC[P+](C)(CCCC)CCCC`, the Potency [1] was “inactive”, the Potency [2] was “inactive” and the Potency [3] was “inactive”. The Potency [4] was “inactive”, the Potency [6] was “inactive” and the Potency [7] was “inactive”. For the same compound, the Potency [12] was “inactive”, the outcome [13] was “inactive” and the Potency [8] was “inactive”. The Potency [9] was “inactive”, the Potency [10] was “inactive” and the Potency [11] was “inactive”. For the same compound, the Potency [14] was “inactive”, the Potency [15] was 61.9 µM (active) and the Potency [16] was 203 nM (active).

For `CCCC(=O)OCCc1ccccc1`, the Potency [1] was “inactive”, the Potency [2] was “inactive” and the Potency [17] was “inactive”. The Potency [4] was “inactive”, the Potency [5] was “inactive” and the Potency [6] was “inactive”. The Potency [7] was “inactive”, the Potency [12] was “inactive” and the outcome [13] was “inactive”. The Potency [8] was “inactive”, the Potency [9] was “inactive” and the Potency [11] was “inactive”. For the same compound, the Potency [14] was “inactive” and the Potency [15] was “inactive”.

For `CC(C)(C)CC(C)(C)c1ccc(Nc2ccc(C(C)(C)CC(C)(C)C)cc2)cc1`, the activity change, negative = cytotoxicity [1] was 1.15% [at 8.39 µM], the activation [2] was -0.254% [at 8.39 µM] and the activity change, negative = cytotoxicity [17] was -7.66% [at 8.39 µM]. The activity change, negative = cytotoxicity [4] was 8.24% [at 8.39 µM], the viability change, negative = cytotoxic [5] was 15.5% [at 6.97 µM] and the activity change, negative = cytotoxicity [6] was 1.44% [at 6.97 µM]. For the same compound, the activation [7] was 1.28% [at 6.97 µM], the activity, negative = inhibition [12] was -2.04% [at 4.65 µM] and the activation [13] was -0.0029% [at 5.23 µM]. For the same compound, the activity change, negative = cytotoxicity [8] was 1.07% [at 8.39 µM], the caspase activation [9] was 1.74% [at 8.39 µM] and the activity change, negative = cytotoxicity [10] was 5.88% [at 8.39 µM]. For the same compound, the caspase-3/7 activation [11] was 2.02% [at 8.39 µM], the activity change, negative = cytotoxicity [14] was 3.23% [at 8.39 µM] and the activation [15] was 4.4% [at 8.39 µM].

With `Cc1nc(-c2ccc(Cl)cc2)oc1COC(C)(C)C(=O)O` the Potency [1] was “inactive”, the Potency [2] was “inactive” and the Potency [3] was “inactive”. The Potency [6] was “inactive”, the Potency [7] was “inactive” and the Potency [12] was “inactive”. The Potency [8] was “inactive”, the Potency [9] was “inactive” and the Potency [11] was “inactive”. For the same compound, the Potency [14] was “inactive”, the Potency [15] was “inactive” and the Potency [18] was “inactive”. For the same compound, the Potency [19] was “inactive” and the Potency [16] was “inactive”.

In the case of `CCCCCCCCCCCCCC[N+](C)(C)Cc1ccccc1`, the Potency [1] is reported as “inactive”, the Potency [2] is reported as “inactive” and the Potency [17] is reported as 55.3 µM (active) and 5.96 µM (active). For the same compound, the Potency [4] was 27.7 µM (active) and 6.68 µM (active) and 12.6 mM (active), the Potency [5] was 49.7 µM (active) and the Potency [6] was 49.7 µM (active) and 19 µM (active). The Potency [7] was “inactive”, the Potency [8] was 55.3 µM (active) and the Potency [9] was 62.1 µM (active). For the same compound, the Potency [10] was 43.9 µM (active) and 33.5 µM (active) and 17.8 mM (active), the Potency [11] was “inactive” and the Potency [14] was 69.6 µM (active). For the same compound, the Potency [15] was “inactive”, the Potency [18] was “inactive” and the Potency [19] was “inactive”. The Potency [16] was 908 nM (active) and 1.1 µM (active).

For `O=c1oc2cc(O)ccc2c2oc3cc(O)ccc3c12`, the Potency [1] was “inactive”, the Potency [2] was “inactive” and the Potency [17] was “inactive”. For the same compound, the Potency [4] was “inactive”, the Potency [5] was “inactive” and the Potency [6] was “inactive”. For the same compound, the Potency [12] was “inactive”, the Potency [8] was “inactive” and the Potency [9] was “inactive”. For the same compound, the Potency [10] was “inactive”, the Potency [11] was “inactive” and the Potency [14] was “inactive”. For the same compound, the Potency [15] was 65.7 µM (active).

Source: PubChem BioAssay (Tox21)
